SMILES strings stand for the structures. Records with an inconclusive call do not appear. Activity calls are given as the source filed them. Calls come from the whole dose curve; as a rule, active = well fitted curve in the direction sought with a large enough effect in the signal ratio, with a control signal flat (not every such curve was filed as active); inconclusive = small, poorly fitted or top-dose-only effect, or effect the other way, or a change in a side signal; inactive = no such curve, though single readings can be large or run the other way; the % refers to the signal ratio.

In this experiment the target is Peroxisome proliferator-activated receptor gamma (Homo sapiens) (UniProt P37231). In words: qHTS assay for small molecule agonists of peroxisome proliferator-activated receptor gamma signaling (AID 588536). Conditions: HEK293 PPARg-UAS-bla, beta-lactamase ratio, 16 h, percent of rosiglitazone response, DMSO as zero; series mostly up to 76.7 µM. The source says: NIH Chemical Genomics Center [NCGC] U.S. Environmental Protection Agency [EPA] National Institutes of Environmental Health Sciences [NIEHS] National Toxicology Program [NTP] NCGC Assay Overview The Peroxisome proliferator-activated receptors (PPARs) are lipid-activated transcription factors of the nuclear receptor superfamily with three distinct subtypes namely PPAR alpha, PPAR delta (also called PPAR beta) and PPAR gamma. All these subtypes heterodimerizes with Retinoid X receptor (RXR) and these heterodimers regulate transcription of various genes. PPAR-gamma (glitazone receptor) agonists have been used in the treatment of type 2 diabetes and dyslipidaemia. It is involved in the regulation of glucose and lipid metabolism. PPAR-gamma activates certain genes like Paraoxonase 1 which is responsible for hydrolyzing organophosphates. PPAR-gamma agonists may also be therapeutically important in the treatment of coronary artery disease, obesity and cancer and atherosclerosis.
Peroxisome proliferator-activated receptor gamma (Homo sapiens), sequence (P37231 whole entry, looked up): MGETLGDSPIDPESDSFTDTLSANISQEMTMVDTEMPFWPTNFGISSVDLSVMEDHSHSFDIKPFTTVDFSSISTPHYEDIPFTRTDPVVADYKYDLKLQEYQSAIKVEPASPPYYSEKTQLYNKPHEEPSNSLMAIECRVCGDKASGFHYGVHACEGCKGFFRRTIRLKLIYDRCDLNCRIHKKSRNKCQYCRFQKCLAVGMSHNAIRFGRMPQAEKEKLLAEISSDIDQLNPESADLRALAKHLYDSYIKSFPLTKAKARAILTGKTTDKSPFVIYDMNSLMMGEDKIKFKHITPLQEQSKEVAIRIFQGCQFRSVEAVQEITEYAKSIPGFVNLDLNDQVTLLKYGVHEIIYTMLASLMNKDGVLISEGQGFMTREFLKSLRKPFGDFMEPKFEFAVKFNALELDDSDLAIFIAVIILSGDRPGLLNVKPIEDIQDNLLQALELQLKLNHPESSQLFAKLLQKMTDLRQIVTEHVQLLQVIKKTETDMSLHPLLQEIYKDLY
NCGC Assay Protocol Summary Using a beta-lactamase reporter-gene under control of Peroxisome Proliferator-Activated-gamma (PPAR-gamma) response element, a cell-based assay [GeneBLAzer PPAR-gamma-UAS-bla assay developed by Invitrogen] was used to measure PPAR-gamma ligands signaling. GeneBLAzer PPAR-gamma-UAS-bla-HEK293 cells were used with assay medium containing 1% charcoal/dextran treated FBS. The assay was performed in clear bottom black Greiner 1536-well plates. Rosiglitazone was used in the screen as the positive control. Library compounds were measured for their ability to stimulate the reporter gene activity. Compounds were screened in a titration series in 1536-well format. The fluorescence intensity (405 nm excitation, 460/530 nm emission) was measured using an EnVision plate reader. Data was normalized relative to Rosiglitazone control (2 uM, 100%), and DMSO only wells (basal, 0%). Concentration-response titration points for each compound were fitted to the Hill equation yielding concentrations of half-maximal stimulation (EC50) and maximal response (efficacy) values. qHTS protocol for PPAR-gamma beta-lactamase assay in agonist mode [Step] [Parameter] [Value] [Description] 1. Reagent; 6 uL; 3000 cells/well 2. Incubation; 37 C for 6 - 6.5 hrs 3. Compounds; 23 nL; 0.59 nM to 92 uM 4. Controls (Rosiglitazone); 23 nL, - One column with dose response, start 19 uM, 1:3 dilutions in duplicates - Final concentrations of 2 uM and 0.5 uM in two columns 5. Incubation; 37 C for 16 hrs 6. Detection reagent; 1 uL of CCF4-dye 7. Incubation; RT for 2 hrs 8. Detection; Fluorescence; Envision plate reader
For orientation: qHTS replaces the single test concentration by a dilution series.
Turning to `CC(C)OC(=O)Nc1ccccc1`, the outcome was inactive. Next, `CC(=O)[C@H]1CC[C@H]2[C@@H]3CCC4=CC(=O)CC[C@]4(C)[C@H]3CC[C@]12C`: “inactive”.

With `CCOC(=O)c1ccccc1N`, the result was inactive.

In the case of `CCOP(=S)(OCC)SCSCC`, the outcome was inactive.

Turning to `Cc1ccccc1O`, the result was inactive. On to `Oc1ccccc1Cl`, for which the outcome was inactive. Regarding `Cc1ccc2cc3c(ccc4ccccc43)c3c2c1CC3`, the result was inactive. Next, `CCCCOP(=O)(O)OCCCC`: “inactive”. Under `c1ccc(Nc2ccc3ccccc3c2)cc1` stands “inactive”. On to `COC(=O)c1ccccc1C(=O)OC`, for which the result was inactive. Under `COC1=CC(=O)OC(CCc2ccc3c(c2)OCO3)C1` (stereo not given) stands “inactive”; under `CC(=O)/C=C/c1ccccc1`, “inactive”; under `Cc1ccc(C)c2ccccc12`, “inactive”. Under `C[C@H]1O[C@H](OC2[C@@H](O)[C@@H](O)C(O)[C@H](O)[C@H]2O)[C@@H](N)C[C@@H]1N=C(N)C(=O)O` (stereo not given in full) stands “inactive”. Next, `CC(C)COC(=O)c1ccccc1C(=O)OCC(C)C`: “inactive”.
